In PubChem BioAssay (EPA / NIEHS):
Records with an inconclusive call do not appear. The source made the active and inactive calls. How the source made its calls, unless noted: active means hit-call score of the fitted dose curve at least 0.9, where 1 is the maximum; inconclusive means response in the unintended direction; inactive means score below 0.9.

Key:
[1] = ATG_TAL_CIS: Attagene CIS-FACTORIAL HepG2 Assay for human TAL Basal Promoter (AID 2282966; active means hit-call score of the fitted dose curve at least 0.9, where 1 is the maximum; inactive means score below 0.9;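 further: background control endpoint measuring basal TAL promoter reporter mRNA not a specific factor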); details: HepG2 Attagene cis-factorial TAL promoter reporter; actives raise or lower the signal
Summary of the method: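 Basal-promoter background-control endpoint from a multiplexed HepG2 reporter panel. Cells were exposed 24 h, then reporter mRNA was read by RT-PCR/CE fluorescence and fitted in both directions relative to DMSO.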

[2] = ATG_VDRE_CIS: Attagene CIS-FACTORIAL HepG2 Assay for human Vitamin D Receptor Element (VDRE) (AID 2282968; active means hit-call score of the fitted dose curve at least 0.9, where 1 is the maximum; inactive means score below 0.9); details: HepG2 VDRE cis-reporter transcription, actives raise or lower the signal
Summary of the method: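 Steps: transfect HepG2 with multiple reporter transcription units; dose chemicals 24 h; isolate RNA; RT-PCR; label with 6-FAM primer extension; HpaI digest; capillary electrophoresis. Curves fitted both directions against DMSO.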

[3] = molecular target: Estrogen receptor (Homo sapiens) (UniProt P03372); assay: ATG_ERa_TRANS: Attagene TRANS-FACTORIAL HepG2 Assay for human Estrogen Receptor alpha (ERa) (AID 2282970); details: HepG2 Attagene TRANS ERa GAL4 reporter, mRNA
Summary of the method: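 Gal4-fusion ERa transactivation, measured as reporter transcript level in transiently transfected HepG2 cells. Exposure 24 h; RT-PCR plus capillary electrophoresis with fluorescence detection.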

[4] = molecular target: X-box-binding protein 1 (Homo sapiens) (UniProt P17861); assay: ATG_Xbp1_CIS: Attagene CIS-FACTORIAL HepG2 Assay for human X-box Binding Protein 1 (XBP1) (AID 2282972; active means hit-call score of the fitted dose curve at least 0.9, where 1 is the maximum; inactive means score below 0.9); details: HepG2 XBP1 cis-element reporter, Attagene multiplex; actives raise or lower the signal
Summary of the method: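 Human hepatoma HepG2, cis-element reporter system, 24 h treatment; mRNA quantified by RT-PCR/CE fluorescence; fit relative to DMSO.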

[5] = ATG_M_19_TRANS: Attagene TRANS-FACTORIAL HepG2 Assay for M19 Transcription Factor (Internal Marker) (AID 2282974); details: HepG2 Attagene TRANS-FACTORIAL M19 internal marker reporter
Summary of the method: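 Gain-of-signal in reporter mRNA, relative to DMSO, was scored from capillary electrophoresis fluorescence. HepG2 cells carried transiently transfected multiple reporter transcription units and were incubated with test chemicals for 24 h.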

[6] = molecular target: Glucocorticoid receptor (Homo sapiens) (UniProt P04150); assay: ATG_GR_TRANS: Attagene TRANS-FACTORIAL HepG2 Assay for human Glucocorticoid Receptor (GR) (AID 2282978); details: HepG2 Attagene TRANS GR reporter, mRNA transcription;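 further: activators score as hits since higher reporter transcript over DMSO is fitted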
Summary of the method: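 HepG2 transient transfection, multiple reporter units, GAL4-UAS under NR-GAL4 chimera control. 24 h treatment. Reporter mRNA by RT-PCR/CE fluorescence, DMSO as negative control.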

[7] = molecular target: Hepatocyte nuclear factor 4-alpha (Homo sapiens) (UniProt P41235); assay: ATG_HNF4a_TRANS: Attagene TRANS-FACTORIAL HepG2 Assay for human Hepatocyte Nuclear Factor 4 alpha (HNF4a) (AID 2282982); details: HepG2 HNF4a transactivation reporter, mRNA readout
Summary of the method: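 In this trans-factorial format, a chimeric HNF4a-GAL4 fusion drives a GAL4-UAS reporter in transfected HepG2 liver cells. After 24 h treatment, reporter mRNA induction is measured by RT-PCR with capillary electrophoresis, relative to DMSO.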

[8] = molecular target: Transcriptional activator Myb (Homo sapiens) (UniProt P10242); assay: ATG_Myb_CIS: Attagene CIS-FACTORIAL HepG2 Assay for human Myeloblastosis (Myb) Proto-Oncogene Transcription Factor (AID 2282986; active means hit-call score of the fitted dose curve at least 0.9, where 1 is the maximum; inactive means score below 0.9); details: HepG2 Attagene CIS-FACTORIAL Myb reporter transcription; actives raise or lower the signal
Summary of the method: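 Multiplexed cis-reporter system in HepG2: transient transfection, 24 h treatment, mRNA readout by RT-PCR and capillary electrophoresis. Both increases and decreases are scored versus DMSO negative control.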

[9] = molecular target: Nuclear respiratory factor 1 (Homo sapiens) (UniProt Q16656); assay: ATG_NRF1_CIS: Attagene CIS-FACTORIAL HepG2 Assay for human Nuclear Respiratory Factor 1 (NRF1) Orphan Gene (AID 2282987; active means hit-call score of the fitted dose curve at least 0.9, where 1 is the maximum; inactive means score below 0.9); details: HepG2 NRF1 cis-element reporter, Attagene multiplex; actives raise or lower the signal
Summary of the method: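 Endogenous factor activity was captured via cis-element-driven reporter transcripts in HepG2 cells. Following 24 h chemical treatment, transcripts were quantified by RT-PCR and capillary electrophoresis.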

[10] = ATG_GAL4_TRANS: Attagene TRANS-FACTORIAL HepG2 Assay for GAL4 (Internal Marker) (AID 2282976); details: HepG2 Attagene TRANS GAL4 internal marker reporter
Summary of the method: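 Background-control readout: GAL4-UAS reporter transcript in transiently transfected HepG2 cells after 24 h compound exposure. Measured by RT-PCR, 6-FAM primer extension, HpaI digest and capillary electrophoresis; gain-of-signal fit versus DMSO.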

[11] = molecular target: Oxysterols receptor LXR-beta (Homo sapiens) (UniProt P55055); assay: ATG_LXRb_TRANS: Attagene TRANS-FACTORIAL HepG2 Assay for human Liver X Receptor beta (LXRb) (AID 2282981); details: HepG2 Attagene TRANS GAL4-LXRb reporter, mRNA
Summary of the method: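 Measures induction of a Gal4-driven reporter transcript in HepG2 cells expressing an exogenous LXRb-Gal4 fusion. Cells are exposed to compound for 24 h before RNA isolation and RT-PCR with capillary electrophoresis detection.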

[12] = ATG_M_06_TRANS: Attagene TRANS-FACTORIAL HepG2 Assay for M06 Transcription Factor (Internal Marker) (AID 2282983); details: HepG2 Attagene TRANS M06 internal marker reporter
Summary of the method: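 mRNA levels of a reporter transcript, quantified as FAM fluorescence on capillary electrophoresis, served as readout. HepG2 cells expressing exogenous GAL4-chimera reporter constructs were exposed for 24 h. Gain of signal over DMSO was evaluated.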

[13] = molecular target: Nuclear receptor subfamily 4 group A member 2 (Homo sapiens) (UniProt P43354); assay: ATG_NURR1_TRANS: Attagene TRANS-FACTORIAL HepG2 Assay for human Nuclear Receptor Related Protein 1 (NURR1) (AID 2282985); details: HepG2 Attagene TRANS reporter, mRNA readout
Summary of the method: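 Chimeric NR-Gal4 fusion activity measured in HepG2 after 24 h treatment. Reporter transcripts detected by RT-PCR and capillary electrophoresis fluorescence; positive-direction curve fitting against DMSO.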

[14] = ATG_TGFb_CIS: Attagene CIS-FACTORIAL HepG2 Assay for human Transforming Growth Factor (TGF) (AID 2282967; active means hit-call score of the fitted dose curve at least 0.9, where 1 is the maximum; inactive means score below 0.9); details: HepG2 Attagene CIS TGFb reporter, mRNA transcription; actives raise or lower the signal
Summary of the method: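 Transient MRTU transfection of HepG2 (FuGene 6). Dose 24 h. TriZol RNA, oligo(dT) RT, PCR, 6-FAM primer extension, HpaI cut, CE. Bidirectional fit, DMSO = baseline.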

[15] = molecular target: Steroid hormone receptor ERR1 (Homo sapiens) (UniProt P11474); assay: ATG_ERRa_TRANS: Attagene TRANS-FACTORIAL HepG2 Assay for human Estrogen-Related Receptor alpha (ERRa) (AID 2282971); details: HepG2 Attagene TRANS reporter, ERRa transactivation
Summary of the method: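 HepG2 cells transiently transfected with GAL4-UAS reporter units and chimeric NR-Gal4 constructs; after 24 hour compound incubation, reporter mRNA quantified by RT-PCR, fluorescent labelling and capillary electrophoresis, gain of signal versus DMSO.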

[16] = ATG_M_32_TRANS: Attagene TRANS-FACTORIAL HepG2 Assay for M32 Transcription Factor (Internal Marker) (AID 2282984); details: HepG2 Attagene TRANS M32 internal marker reporter
Summary of the method: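 After 24 h dosing of transfected HepG2 cells, total RNA was reverse-transcribed, reporter sequences PCR-amplified, 6-FAM labelled by primer extension and HpaI-digested before capillary electrophoresis. Signal increase over DMSO was fitted.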

[17] = molecular target: Nuclear receptor subfamily 1 group I member 3 (Homo sapiens) (UniProt Q14994); assay: ATG_CAR_TRANS: Attagene TRANS-FACTORIAL HepG2 Assay for human Constitutive Androstane Receptor (CAR) (AID 2282969); details: HepG2 Attagene TRANS-FACTORIAL CAR reporter;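 further: activators raise reporter mRNA above DMSO so AC50 marks induction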
Summary of the method: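 Steps: transient transfection of HepG2 with multiple GAL4-UAS reporter units; 24 h compound incubation; RNA isolation, RT-PCR, 6-FAM primer extension, HpaI digest; capillary electrophoresis. Gain-of-signal relative to DMSO negative control.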

[18] = molecular target: Bile acid receptor (Homo sapiens) (UniProt Q96RI1); assay: ATG_FXR_TRANS: Attagene TRANS-FACTORIAL HepG2 Assay for Farnesoid X Receptor (FXR) (AID 2282979); details: HepG2 Attagene TRANS FXR-GAL4 reporter transcription;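 further: hits raise reporter mRNA above DMSO so AC50 marks FXR activation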
Summary of the method: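 HepG2 cells were transiently transfected with GAL4-UAS reporters driven by chimeric NR-Gal4 proteins and dosed for 24 h. Reporter mRNA was quantified by RT-PCR, fluorescent labelling, HpaI digestion and capillary electrophoresis, with gain of signal scored versus DMSO.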

[19] = molecular target: Oxysterols receptor LXR-alpha (Homo sapiens) (UniProt Q13133); assay: ATG_LXRa_TRANS: Attagene TRANS-FACTORIAL HepG2 Assay for human Liver X Receptor alpha (LXRa) (AID 2282980); details: HepG2 Attagene TRANS reporter, LXRa transactivation
Summary of the method: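 HepG2 cells transiently transfected with GAL4-UAS reporter units for chimeric NR-Gal4 proteins, exposed to chemicals for 24 h. Reporter mRNA quantified by RT-PCR and capillary electrophoresis; gain of signal fitted relative to DMSO.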

Measured: outcome

Chain of Oxysterols receptor LXR-beta (Homo sapiens) (P55055 whole entry, looked up, the tested form may be a part): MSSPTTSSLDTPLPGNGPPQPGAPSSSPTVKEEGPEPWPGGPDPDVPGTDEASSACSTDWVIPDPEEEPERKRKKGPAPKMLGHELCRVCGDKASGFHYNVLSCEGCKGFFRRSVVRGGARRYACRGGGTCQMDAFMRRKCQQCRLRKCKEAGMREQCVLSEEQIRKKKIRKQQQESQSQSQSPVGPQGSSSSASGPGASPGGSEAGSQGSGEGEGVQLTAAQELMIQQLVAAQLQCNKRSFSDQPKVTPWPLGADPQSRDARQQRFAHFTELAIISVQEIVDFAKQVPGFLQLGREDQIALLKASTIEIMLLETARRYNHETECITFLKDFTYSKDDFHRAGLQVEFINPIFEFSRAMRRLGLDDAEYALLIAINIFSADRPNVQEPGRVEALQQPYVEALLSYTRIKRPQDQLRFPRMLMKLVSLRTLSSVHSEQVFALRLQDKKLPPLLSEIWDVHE
Chain of Hepatocyte nuclear factor 4-alpha (Homo sapiens) (P41235 whole entry, looked up, the tested form may be a part): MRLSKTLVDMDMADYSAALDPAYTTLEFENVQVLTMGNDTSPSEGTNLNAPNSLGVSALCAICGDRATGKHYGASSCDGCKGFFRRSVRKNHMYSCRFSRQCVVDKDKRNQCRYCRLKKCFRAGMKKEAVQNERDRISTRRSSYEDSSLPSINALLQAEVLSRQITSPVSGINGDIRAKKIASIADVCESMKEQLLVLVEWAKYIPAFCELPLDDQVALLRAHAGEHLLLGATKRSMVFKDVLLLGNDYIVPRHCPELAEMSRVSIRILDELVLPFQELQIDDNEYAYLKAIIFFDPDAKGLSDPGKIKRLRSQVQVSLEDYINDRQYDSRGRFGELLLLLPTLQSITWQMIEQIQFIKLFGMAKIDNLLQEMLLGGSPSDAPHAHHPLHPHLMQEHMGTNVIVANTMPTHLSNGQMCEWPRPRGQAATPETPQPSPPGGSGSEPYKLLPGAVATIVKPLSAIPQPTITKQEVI
Chain of Transcriptional activator Myb (Homo sapiens) (P10242 whole entry, looked up): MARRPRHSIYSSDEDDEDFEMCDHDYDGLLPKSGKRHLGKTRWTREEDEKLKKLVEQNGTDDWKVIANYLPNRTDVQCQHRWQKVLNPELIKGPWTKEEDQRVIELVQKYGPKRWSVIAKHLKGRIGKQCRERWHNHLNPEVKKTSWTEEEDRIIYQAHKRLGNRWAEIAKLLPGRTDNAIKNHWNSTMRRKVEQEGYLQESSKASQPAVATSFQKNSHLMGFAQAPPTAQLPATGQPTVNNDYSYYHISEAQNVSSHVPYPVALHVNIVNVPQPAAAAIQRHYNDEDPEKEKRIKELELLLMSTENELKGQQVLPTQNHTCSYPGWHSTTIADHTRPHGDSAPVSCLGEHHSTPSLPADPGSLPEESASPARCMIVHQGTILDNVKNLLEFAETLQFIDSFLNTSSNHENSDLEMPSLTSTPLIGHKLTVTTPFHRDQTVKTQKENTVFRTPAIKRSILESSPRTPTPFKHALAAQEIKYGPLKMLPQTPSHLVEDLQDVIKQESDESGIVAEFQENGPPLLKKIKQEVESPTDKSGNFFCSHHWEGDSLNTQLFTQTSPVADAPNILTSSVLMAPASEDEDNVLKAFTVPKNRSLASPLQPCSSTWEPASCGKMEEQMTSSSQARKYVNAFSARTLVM
Chain of Steroid hormone receptor ERR1 (Homo sapiens) (P11474 whole entry, looked up, the tested form may be a part): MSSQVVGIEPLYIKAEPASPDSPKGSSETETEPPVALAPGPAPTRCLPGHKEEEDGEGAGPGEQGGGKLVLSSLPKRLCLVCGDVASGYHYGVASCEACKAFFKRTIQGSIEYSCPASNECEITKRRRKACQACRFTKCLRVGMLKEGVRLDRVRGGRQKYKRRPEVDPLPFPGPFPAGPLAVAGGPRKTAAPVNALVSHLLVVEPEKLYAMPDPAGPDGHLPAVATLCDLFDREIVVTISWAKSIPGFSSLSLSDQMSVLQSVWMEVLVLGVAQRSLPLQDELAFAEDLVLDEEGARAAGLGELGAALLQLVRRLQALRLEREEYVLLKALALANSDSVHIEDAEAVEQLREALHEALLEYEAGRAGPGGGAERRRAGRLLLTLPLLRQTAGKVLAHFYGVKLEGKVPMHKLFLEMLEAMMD
Chain of Nuclear receptor subfamily 4 group A member 2 (Homo sapiens) (P43354 whole entry, looked up, the tested form may be a part): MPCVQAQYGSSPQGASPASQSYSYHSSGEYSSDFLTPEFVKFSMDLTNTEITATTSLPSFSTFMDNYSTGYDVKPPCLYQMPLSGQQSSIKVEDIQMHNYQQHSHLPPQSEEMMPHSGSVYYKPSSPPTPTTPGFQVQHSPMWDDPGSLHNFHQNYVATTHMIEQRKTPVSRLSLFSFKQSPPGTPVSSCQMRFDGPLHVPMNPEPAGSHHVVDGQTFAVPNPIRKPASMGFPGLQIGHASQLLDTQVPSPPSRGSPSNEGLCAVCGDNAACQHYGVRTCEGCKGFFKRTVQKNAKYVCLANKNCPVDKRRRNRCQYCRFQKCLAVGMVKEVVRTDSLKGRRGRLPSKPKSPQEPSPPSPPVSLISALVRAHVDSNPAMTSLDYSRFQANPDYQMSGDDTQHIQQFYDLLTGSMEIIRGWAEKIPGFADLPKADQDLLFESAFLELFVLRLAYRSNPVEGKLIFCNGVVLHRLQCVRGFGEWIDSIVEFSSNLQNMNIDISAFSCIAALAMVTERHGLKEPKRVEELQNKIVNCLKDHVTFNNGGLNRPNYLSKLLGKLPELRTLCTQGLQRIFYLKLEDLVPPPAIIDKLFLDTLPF
Chain of Glucocorticoid receptor (Homo sapiens) (P04150 whole entry, looked up, the tested form may be a part): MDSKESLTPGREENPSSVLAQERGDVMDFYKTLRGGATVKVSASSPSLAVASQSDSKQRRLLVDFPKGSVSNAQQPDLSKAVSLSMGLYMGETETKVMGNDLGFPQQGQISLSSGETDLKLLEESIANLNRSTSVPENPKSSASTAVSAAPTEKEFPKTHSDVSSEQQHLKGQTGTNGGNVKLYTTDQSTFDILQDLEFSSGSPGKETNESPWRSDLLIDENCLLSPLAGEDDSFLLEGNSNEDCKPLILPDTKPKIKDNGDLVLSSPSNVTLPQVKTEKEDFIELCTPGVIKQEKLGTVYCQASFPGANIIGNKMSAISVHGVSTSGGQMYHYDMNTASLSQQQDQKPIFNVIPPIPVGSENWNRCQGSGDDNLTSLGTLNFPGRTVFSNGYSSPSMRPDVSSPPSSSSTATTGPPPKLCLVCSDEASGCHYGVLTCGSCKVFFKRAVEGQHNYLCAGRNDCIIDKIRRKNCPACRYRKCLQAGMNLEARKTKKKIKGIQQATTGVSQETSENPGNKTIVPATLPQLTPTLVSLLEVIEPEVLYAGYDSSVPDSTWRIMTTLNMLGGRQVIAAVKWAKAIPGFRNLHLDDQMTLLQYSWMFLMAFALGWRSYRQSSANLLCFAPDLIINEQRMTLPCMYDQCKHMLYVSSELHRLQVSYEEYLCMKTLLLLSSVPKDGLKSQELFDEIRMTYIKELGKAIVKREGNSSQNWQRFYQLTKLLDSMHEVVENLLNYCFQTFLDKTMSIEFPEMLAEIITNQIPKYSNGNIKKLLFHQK
Chain of X-box-binding protein 1 (Homo sapiens) (P17861 whole entry, looked up): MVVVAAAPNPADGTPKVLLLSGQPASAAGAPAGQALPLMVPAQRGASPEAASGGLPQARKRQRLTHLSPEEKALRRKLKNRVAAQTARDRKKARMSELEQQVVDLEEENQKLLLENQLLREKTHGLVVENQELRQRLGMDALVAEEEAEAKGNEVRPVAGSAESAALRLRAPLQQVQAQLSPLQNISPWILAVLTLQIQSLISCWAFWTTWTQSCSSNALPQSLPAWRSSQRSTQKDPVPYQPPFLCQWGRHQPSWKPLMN
Chain of Nuclear receptor subfamily 1 group I member 3 (Homo sapiens) (Q14994 whole entry, looked up, the tested form may be a part): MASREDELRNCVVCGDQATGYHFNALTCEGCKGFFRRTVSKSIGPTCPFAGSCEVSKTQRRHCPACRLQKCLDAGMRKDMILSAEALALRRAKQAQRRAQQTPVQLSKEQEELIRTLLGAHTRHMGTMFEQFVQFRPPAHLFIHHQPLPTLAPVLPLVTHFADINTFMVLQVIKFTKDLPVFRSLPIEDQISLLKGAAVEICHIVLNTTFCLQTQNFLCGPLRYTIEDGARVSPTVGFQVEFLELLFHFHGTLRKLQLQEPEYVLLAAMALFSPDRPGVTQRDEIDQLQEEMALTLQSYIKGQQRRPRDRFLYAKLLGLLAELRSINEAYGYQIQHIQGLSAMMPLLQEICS
Chain of Nuclear respiratory factor 1 (Homo sapiens) (Q16656 whole entry, looked up): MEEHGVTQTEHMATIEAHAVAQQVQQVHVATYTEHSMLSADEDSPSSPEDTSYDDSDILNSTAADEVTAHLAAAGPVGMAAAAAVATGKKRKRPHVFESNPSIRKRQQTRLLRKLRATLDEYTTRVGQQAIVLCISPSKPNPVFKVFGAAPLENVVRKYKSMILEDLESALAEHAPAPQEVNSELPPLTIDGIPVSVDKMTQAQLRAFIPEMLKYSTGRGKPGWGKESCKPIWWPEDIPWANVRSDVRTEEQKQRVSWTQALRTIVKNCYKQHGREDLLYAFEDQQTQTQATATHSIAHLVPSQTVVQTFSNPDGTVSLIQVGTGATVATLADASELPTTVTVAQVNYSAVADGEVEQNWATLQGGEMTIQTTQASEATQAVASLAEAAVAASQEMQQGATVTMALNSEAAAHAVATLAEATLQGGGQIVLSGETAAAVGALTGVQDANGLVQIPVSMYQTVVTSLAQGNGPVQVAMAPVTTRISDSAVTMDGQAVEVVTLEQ
Chain of Oxysterols receptor LXR-alpha (Homo sapiens) (Q13133 whole entry, looked up, the tested form may be a part): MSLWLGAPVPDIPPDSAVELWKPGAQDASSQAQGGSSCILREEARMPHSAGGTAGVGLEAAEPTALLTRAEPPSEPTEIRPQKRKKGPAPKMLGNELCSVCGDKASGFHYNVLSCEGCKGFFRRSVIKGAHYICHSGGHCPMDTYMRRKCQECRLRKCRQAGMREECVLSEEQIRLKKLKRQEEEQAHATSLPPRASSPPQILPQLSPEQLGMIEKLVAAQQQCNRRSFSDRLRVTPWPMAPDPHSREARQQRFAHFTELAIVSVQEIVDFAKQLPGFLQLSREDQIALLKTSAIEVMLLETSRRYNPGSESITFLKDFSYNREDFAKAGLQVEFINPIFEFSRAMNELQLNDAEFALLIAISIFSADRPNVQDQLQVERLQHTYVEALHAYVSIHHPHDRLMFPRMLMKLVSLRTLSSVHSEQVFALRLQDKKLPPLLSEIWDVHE

CCOC(=O)CC(C(C)=O)C(C)=O
inactive: [1] | [2] | [3] | [4] | [5] | [6] | [7] | [8] | [9]

CC(C)=CCC[C@H](C)CCO
inactive: [1] | [3] | [4] | [10] | [11] | [12] | [13] | [9]

COC(=O)/C=C\C(=O)O
inactive: [1] | [14] | [4] | [6] | [11] | [7] | [12] | [8] | [9]

Cc1cccc(C(=O)O)c1
not listed: [5] | [6] | [7] | [13] | [14] | [17] | [18] | [19]
inactive: all other assays above

O=C(O)Cc1c(Cl)ccc(Cl)c1Cl
inactive: [1] | [14] | [4] | [5] | [7] | [16] | [8] | [9]

O=c1cc[nH]c(=S)[nH]1
inactive: [1] | [3] | [15] | [4] | [7] | [12] | [16] | [9]

Cc1ccc(OC(=O)CC(C)C)cc1
not listed: [2] | [5] | [6] | [14] | [15] | [19]
inactive: all other assays above

O=C(O)c1cc(Cl)cc([N+](=O)[O-])c1Cl
inactive: [1] | [2] | [17] | [4] | [5] | [10] | [7] | [12] | [16] | [9]

Cc1cc(C)c(C)c(O)c1
not listed: [6] | [7] | [14] | [18]
inactive: all other assays above

C=C(C)C(=O)OCCO
not listed: [14] | [15] | [18]
inactive: all other assays above
